# An excerpt weighted towards active compounds, which were near 10% of everything screened.
# GLS inhibitor: glutaminase GLS (human) inhibition; Potency, µM (top dose mostly 45.5 µM), inactives show at the top dose activity change, negative = inhibition, most hits filed as inhibitors; 410,000 tested, 0.21% active; AID 624170; O94925; GLS enzymatic activity, qHTS titration; also: % is scaled to controls: 0 for no effect and ±100 for the full control effect
#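 Human kidney-isoform GLS in 45 mM KH2PO4 pH 8.2, 0.02% Tween-20, with compound, started with 1mM L-Glutamine (added stock). Glutamate oxidase/HRP/Amplex red coupled fluorescence read at start and after 30 min at RT.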
# HP1b chromo inh: HP1-beta chromodomain-methylated histone interaction inhibition. P83916. AlphaScreen HP1-beta / biotin-H3K9me3 peptide binding. Potency, µM (titrated, usually from 114 µM), inactives show at the highest dose activity change, negative = inhibition, most hits filed as inhibitors. 390,000 tested, 0.56% active; also: nearly all actives have a fitted effect of over 70% in size
#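 AlphaScreen: HP1-beta (50 nM) preformed 30 min with biotin-H3(1-18)K9me3 peptide (50 nM) in PBS pH 7.4, 0.01% Tween-20. Compound added for 30 min at RT, then streptavidin donor/nickel chelate acceptor beads (10 ug/mL) for 30 min.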
# G9a inh: G9a (human) methyltransferase inhibition | Q96KQ7 | G9a H3K9 monomethylation, AlphaScreen, 2 h | Potency, µM (doses to about 102 µM), for the others: at the top dose activity, negative = inhibition, hits mostly inhibitors | 350,000 tested, 8.8% active | AID 504332; also: % is scaled to controls: 0 for no effect and ±100 for the full control effect; nearly all actives have a fitted effect of over 75% in size
#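 Chemiluminescent proximity detection of H3K9 monomethylation, read after 10 min bead incubation in the dark. Reaction: 20 nM G9a, 500 nM biotin-H3K9 peptide, 20 uM SAM cofactor, 2 h, room temperature, following 15 min enzyme-compound preincubation.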
# JMJD2A Tudor inh: JMJD2A Tudor domain (human) inhibition | O75164 | AlphaScreen JMJD2A-Tudor / H3K4me3 peptide binding | Potency, µM (highest dose often 114 µM), for the others: at the highest dose activity change, negative = inhibition, usual class: inhibitors | 390,000 tested, 4.4% active | AID 504339; also: % is scaled to controls: 0 for no effect and ±100 for the full control effect; nearly all actives have a fitted effect of over 50% in size
# BAZ2B block: BAZ2B (human) inhibition | Q9UIF8 | AlphaScreen BAZ2B-H3K14Ac peptide displacement | Potency, µM (doses to about 114 µM), for the others: at the top dose activity change, negative = inhibition, most hits filed as inhibitors | 360,000 tested, 4.4% active | AID 504333; also: % is scaled to controls: 0 for no effect and ±100 for the full control effect; nearly all actives have a fitted effect of over 60% in size
#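 In this displacement format the biotinylated H3(5-23) peptide acetylated at Lys14 serves as ligand at 50 nM, with BAZ2B at 50 nM in PBS pH 7.4 containing 0.01% Tween-20. Donor and acceptor beads are 10 ug/mL final.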
# An asterisk follows results filed as active; ? = inconclusive; / = no result given; [ ] = remark or other dose. Calls follow the shape of the dose curve; as a rule, active = well fitted curve in the direction sought with a large enough effect; inconclusive = small, poorly fitted or top-dose-only effect, or another doubt; inactive = no such curve, though single readings can be large; an effect the other way counts as inactive or inconclusive. Potency is read from the fitted curve at half-maximal effect.
SMILES,GLS inhibitor,HP1b chromo inh,G9a inh,JMJD2A Tudor inh,BAZ2B block
CS(=O)(=O)c1ccccc1-c1nnc(NC(=O)c2cccc(N3C(=O)CCC3=O)c2)o1,-2%,13%,?,2.5µM*,79µM*
Cc1ccccc1Cn1cc(S(=O)(=O)c2ccc(F)cc2)c(=O)c2cc3c(cc21)OCO3,-3%,35%,-23%[59 µM],-17%,-1%
COc1cc2c(cc1OC)C(c1cccs1)N(C(=O)c1cccc(S(=O)(=O)N(C)C)c1)CC2 (configuration not stated),4%,4%,50µM*,?,-29%
COC(=O)c1ccc(NC(=O)c2c(C(=O)Nc3ccccc3)sc3nc(C)cc(=O)n23)cc1,5%,47%,-51%,-9%,-14%
COc1ccc(-c2nc(C#N)c(N3CCCCC3)o2)cc1,-5%,56µM*,-7%[2.33 µM],?,28µM*
CCc1cccc(NC(=O)Cn2c(=O)n(CC(=O)NCCc3ccccc3)c(=O)c3ccccc32)c1,2%,18%,-17%[59 µM],-20%,?
COc1ccc(-c2oc(NC(=O)CCl)c(C#N)c2-c2ccc(OC)cc2)cc1,10%,-18%,50µM*,?,50µM*
Nc1c(-c2ccccc2)nc(Cl)nc1-c1ccccc1,2%,96%,10%[59 µM],32%[57.1 µM],39%
Cc1ccc(C)c(C(=O)CSc2nc3cc(C(=O)NC4CCCC4)ccc3c(=O)n2CC2CCCO2)c1 (configuration not stated),0%,10%,3%[59 µM],-1%,5%
C=CCN1CCN(C(c2ccccc2)c2nnnn2CCC(C)C)CC1 (configuration not stated),?,51%,50µM*,3.2µM*,?
COCCN1C[C@@H](CO)O[C@@H](n2cnc3c(NCc4ccco4)ncnc32)C1,1%,/,/,/,/
Cc1oc(-c2ccccc2F)nc1CS(=O)(=O)CC(=O)NCCN(C)C1CCCCC1,10%,1%,-19%,-30%,11%
COc1cccc(-c2nc(CCl)cs2)c1OC,5%,60%,22µM*,50µM*,?
CN1CCN(S(=O)(=O)c2cccc(C(=O)Oc3ccc(C(C)(C)C)cc3)c2)CC1,-3%,-9%,50µM*,?,?
CCC(=O)NC(=S)Nc1cccc(NC(=O)c2ccccc2Cl)c1,-11%,-1%,18µM*,-6%[11.4 µM],-1%
CC(Sc1nnc2ccc3ccccc3n12)C(=O)Nc1ccc(Cl)cc1 (configuration not stated),1%,63%,?,?,-16%
Cc1cc(C=C2C(=O)c3ccccc3C2=O)c(C)n1-c1ccccc1,7%,16%,-11%,-22%,-5%
C/C(=N\NC(=O)c1cccc(N/N=C(\C)c2ccccc2)c1)c1ccccc1,?,-6%,2.8µM*,-28%,-24%
O=C(O)CCC(=O)c1ccc2c(c1)OCCO2,-6%,62%,16%,-10%,8%
COc1cccc(C(=O)CC2(O)C(=O)Nc3ccc(Cl)cc32)c1 (configuration not stated),12%,28%,-28%[59 µM],2%,7%
O=C(O)c1c2c(nc3ccccc13)/C(=C/c1ccc(OC(F)F)cc1)CCC2,-3%,25%,?,1%,-2%
Brc1ccc2nc(-c3ccccc3)c(Nc3ccc4c(c3)OCO4)n2c1,-9%,38%,-7%[59 µM],3%,3%
Clc1cccc(CNc2ccn3nc(-c4cccc(Cl)c4)cc3n2)c1,0%,/,/,/,/
Cc1nc2cc(N)ccc2n1-c1ccccc1,-2%,?,?,35µM*,-31%
O=C(COc1ccccc1)Nc1nc(-c2cccs2)cs1,1%,48%,16%,3%,-5%
O=C(O)CCN1CCc2ccccc2C1c1ccncc1 (configuration not stated),0%,46%,50µM*,-6%,-25%
COc1ccccc1NC(=O)c1ccc(N2CC3CC(C2)c2cccc(=O)n2C3)c(NC(=O)c2ccncc2)c1 (configuration not stated),14%,30%,16µM*,-12%,-14%[57.1 µM]
